Assay results from PubChem BioAssay (NCATS).
Values joined by “and” are separate entries in the source; they are usually repeats but may differ in a detail not shown here. Identical values can stand only once. Results filed as inconclusive are left out. Active and inactive are the calls of the source. Unless noted, the call rests on the fitted dose curve; in most records, active means well fitted curve in the direction sought with a large enough effect; inconclusive means small, poorly fitted or top-dose-only effect, or another doubt; inactive means no such curve, though single readings can be large; an effect the other way counts as inactive or inconclusive.

Experiments:
[1] = molecular target: Arylsulfatase A (Homo sapiens) (UniProt P15289); assay: qHTS screen for enhancers of Arylsulfatase A (ASA1): LOPAC Validation Assay (AID 720538)
Sequence of Arylsulfatase A (Homo sapiens) (P15289 whole entry, looked up): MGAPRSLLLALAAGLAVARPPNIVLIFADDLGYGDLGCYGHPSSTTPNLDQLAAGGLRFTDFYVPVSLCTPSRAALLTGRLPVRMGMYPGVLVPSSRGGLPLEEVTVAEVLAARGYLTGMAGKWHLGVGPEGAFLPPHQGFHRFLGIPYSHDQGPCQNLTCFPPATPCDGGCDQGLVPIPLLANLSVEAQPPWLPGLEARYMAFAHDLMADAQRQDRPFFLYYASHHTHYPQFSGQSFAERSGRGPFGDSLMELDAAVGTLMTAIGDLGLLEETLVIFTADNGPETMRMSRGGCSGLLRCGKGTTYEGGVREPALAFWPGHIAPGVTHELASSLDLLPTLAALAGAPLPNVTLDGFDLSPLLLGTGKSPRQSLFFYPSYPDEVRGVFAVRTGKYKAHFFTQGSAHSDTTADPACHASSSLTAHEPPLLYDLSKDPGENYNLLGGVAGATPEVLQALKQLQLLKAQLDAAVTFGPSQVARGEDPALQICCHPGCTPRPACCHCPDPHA
Procedure, shortened: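 Cell-based enhancement test: residual ASA activity in SV40-transformed I179S patient fibroblasts is measured by pNCS turnover (0.5mM final, 14h, room temperature) following 48h compound incubation; higher fluorescence indicates activation.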

[2] = qHTS for differential inhibitors of proliferation of Plasmodium falciparum line GB4 (AID 1816); details: Potency: Plasmodium falciparum GB4 proliferation inhibition;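 further: potency means the concentration at half of the fitted maximal effect; parasite growth measured after 72 h incubation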
[3] = molecular target: Flap endonuclease 1 (Homo sapiens) (UniProt P39748); assay: qHTS Validation Assay for the Inhibitors of Human Flap endonuclease 1 (FEN1) (AID 488816); further: potency means the concentration at half of the fitted maximal effect
Sequence of Flap endonuclease 1 (Homo sapiens) (P39748 whole entry, looked up): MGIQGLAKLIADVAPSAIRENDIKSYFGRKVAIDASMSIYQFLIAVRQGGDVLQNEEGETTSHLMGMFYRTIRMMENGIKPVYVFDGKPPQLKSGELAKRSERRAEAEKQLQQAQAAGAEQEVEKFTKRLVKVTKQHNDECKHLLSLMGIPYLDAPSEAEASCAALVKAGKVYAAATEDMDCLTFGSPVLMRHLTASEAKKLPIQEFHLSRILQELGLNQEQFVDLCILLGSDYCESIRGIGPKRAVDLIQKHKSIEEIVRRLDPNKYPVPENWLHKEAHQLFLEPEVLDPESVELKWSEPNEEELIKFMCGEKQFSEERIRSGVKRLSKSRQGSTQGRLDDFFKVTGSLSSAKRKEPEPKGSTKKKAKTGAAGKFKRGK
Procedure, shortened: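 Steps: add FEN1 (10 nM reagent) or buffer only; pin compounds; hold 15 min at room temperature; start with substrate, 50 nM final; read at 0 and 15 min; correct, normalize and fit a four-parameter Hill curve.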

[4] = Cell Viability - Jurkat (AID 426;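 active means dose-dependent loss of cell ATP signal giving a full or clear fitted curve, ranked by lower potency value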;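 further: potency means the concentration at half of the fitted maximal effect; cells exposed to compound for 40 hours at 37 °C before ATP read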); details: qHTS
Procedure, shortened: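 Cells of the human T-cell leukemia line Jurkat (E6-1) are seeded at 5000 per well, treated with compound across a concentration range for 40 hours at 37 °C, then lysed with CellTiter-Glo; luminescence reports ATP.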

[5] = molecular target: Mitogen-activated protein kinase 10 (Mus musculus) (UniProt Q61831); assay: JNK3 AlphaScreen Assay (AID 530; active means well fitted curve in either direction with a large enough effect, not every such curve was filed as active;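 further: kinase came from lysate of stimulated human HepG2 cells; signal reports phosphorylation of biotinylated GST-cJun 1-79 at Ser73 with 10 µM ATP; series mostly up to about 57 µM; on the % scale 0 is the no-effect control and ±100 the full control effect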)
Procedure, shortened: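 Phosphorylation of biotinylated GST-cJun(1-79) at Ser73 is measured by AlphaScreen proximity luminescence. Enzyme is JNK3 in HepG2 lysates activated with interleukin-1beta and tumor necrosis factor alpha; ATP is 10 uM final.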

[6] = Cell Viability - H-4-II-E (AID 543); further: on the % scale 0 is the no-effect control and ±100 the full control effect; nearly all actives have a fitted effect of over 35% in size
Procedure, shortened: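 Cells seeded at 1500 per well and rested 5 hr; compounds added; 40 hr incubation at 37 °C; CellTiter-Glo added, 20 min at room temperature; luminescence read. Hill-equation fits gave AC50.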

[7] = Cell Viability - SH-SY5Y (AID 544);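 further: 0% = DMSO alone and -100% = 100 µM tamoxifen; nearly all actives have a fitted effect of over 55% in size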
Procedure, shortened: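 Cells were plated at 1500 per well and allowed 5 hr at 37 °C. Compounds were added across a concentration range and incubated 40 hr at 37 °C. CellTiter-Glo was added for 20 min at room temperature before luminescence reading.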

[8] = MultiTox-Fluor Cytotoxicity Assay - LYMP1-002 - Dead Cells (AID 960); further: nearly all actives have a fitted effect of over 60% in size; further: potency means the concentration at half of the fitted maximal effect
Procedure, shortened: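 Cells were plated, rested 5 hr, then treated with compound dilution series for 16 hr at 37 C. After adding substrate reagent and 60 min at room temperature, dead-cell protease fluorescence gave concentration-response curves fitted by the Hill equation.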

[9] = Cell Viability - LYMP2-012 (AID 982);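 further: cellular ATP by luciferase luminescence where a drop means cytotoxicity; cells exposed to compound for one day before reading; 0% = DMSO only and full loss = 92 µM tetraoctylammonium bromide; nearly all actives have a fitted effect of over 55% in size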
[10] = Cell Viability - LYMP2-014 (AID 983);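 further: series mostly up to about 92 µM; cells exposed to compound for 24 h at 37 °C; plate controls were DMSO only for no effect and 92 µM tetraoctylammonium bromide for full effect; nearly all actives have a fitted effect of over 50% in size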
Procedure, shortened: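 Cells are plated at 2500/well and left 5 hr at 37 C. Compounds are added across a concentration range and incubated 24 hr at 37 C in complete medium. CellTiter-Glo is added, and luminescence is read after 30 min at room temperature.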

[11] = Cell Viability - LYMP2-016 (AID 984);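 further: cells exposed to compound for 24 hours at 37 °C; on the % scale 0 is the no-effect control and ±100 the full control effect; nearly all actives have a fitted effect of over 55% in size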
Procedure, shortened: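 Concentration-dependent ATP depletion measured in LYMP2-016 lymphoblastoid cells, 24 h, 37 C; luciferase-based luminescent detection; Hill-equation AC50.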

[12] = Cell Viability - LYMP2-018 (AID 985);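 further: compound exposure lasted 24 hr at 37 °C; plate controls were DMSO only for no effect and tetraoctylammonium bromide at 92 µM for full effect; nearly all actives have a fitted effect of over 50% in size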
Procedure, shortened: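 Seed 2500 lymphoblastoid cells per well, incubate 5 hr at 37 C, add compound and incubate 24 hr at 37 C, add CellTiter-Glo, wait 30 min at room temperature, then read luminescence.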

[13] = Cell Viability - LYMP2-020 (AID 986);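 further: series mostly up to about 92 µM; cells exposed to compound for 24 h at 37 °C; plate controls were DMSO only for no effect and tetraoctylammonium bromide at 92 µM for full effect; nearly all actives have a fitted effect of over 55% in size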
Procedure, shortened: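 Seed 2500 cells per well and incubate 5 hr at 37 C. Add compounds at a concentration series and incubate 24 hr at 37 C. Add CellTiter-Glo, wait 30 min at RT, read luminescence, and fit a Hill curve for AC50.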

[14] = Cell Viability - LYMP2-022 (AID 987)
Procedure, shortened: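 Cells were seeded at 2500 per well, rested 5 hr at 37 C, and treated with titrated compounds for 24 hr at 37 C. Cellular ATP was then quantified by luciferase luminescence, and AC50 values were derived from Hill-modelled concentration-response curves.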

[15] = Cell Viability - LYMP2-024 (AID 988);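 further: plate controls were DMSO only for no effect and 92 µM tetraoctylammonium bromide for full effect; nearly all actives have a fitted effect of over 60% in size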
Procedure, shortened: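 qHTS cytotoxicity, human lymphoblastoid line, complete medium; 24 h cpd treatment, 37 C; CellTiter-Glo ATP luminescence readout; tetraoctylammonium bromide positive control; AC50 via Hill fit.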

[16] = molecular target: Vitamin D3 receptor (Homo sapiens) (UniProt P11473); assay: qHTS assay for small molecule antagonists of vitamin D receptor signaling (AID 588541; calls by dose curve;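 further: receptor activated by calcitriol during compound treatment; series mostly up to about 77 µM; on the % scale 0 is the no-effect control and ±100 the full control effect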)
Sequence of Vitamin D3 receptor (Homo sapiens) (P11473 whole entry, looked up): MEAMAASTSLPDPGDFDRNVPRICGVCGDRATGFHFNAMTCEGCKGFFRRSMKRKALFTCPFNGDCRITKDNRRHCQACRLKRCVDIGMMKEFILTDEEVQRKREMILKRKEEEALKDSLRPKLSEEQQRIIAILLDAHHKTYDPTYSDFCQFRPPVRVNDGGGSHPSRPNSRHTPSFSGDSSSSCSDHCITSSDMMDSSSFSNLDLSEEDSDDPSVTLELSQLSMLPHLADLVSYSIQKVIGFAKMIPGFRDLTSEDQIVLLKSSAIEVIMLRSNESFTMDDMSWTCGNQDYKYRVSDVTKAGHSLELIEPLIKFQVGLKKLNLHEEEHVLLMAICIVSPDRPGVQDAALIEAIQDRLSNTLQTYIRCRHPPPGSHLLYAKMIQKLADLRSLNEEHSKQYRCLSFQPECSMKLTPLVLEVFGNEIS
Procedure, shortened: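 VDR-UAS-bla HEK293T cells (2000/well, 2% charcoal-stripped FBS) were treated with titrated compounds plus 1-alpha,25-dihydroxyvitamin D3 (50 nM or 3 nM final) for 16 h at 37 C. CCF4 beta-lactamase fluorescence was read; Hill fits gave IC50.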

[17] = qHTS assay for small molecule activators of the nuclear factor-kappa B (NF-kB) signaling pathway (AID 651749; active means well fitted activation curve with a large enough effect in the signal ratio; the % refers to the signal ratio; further: series mostly up to about 77 µM; % of control where 0% means no effect); details: NF-kB-bla ME-180 cells, beta-lactamase FRET ratio, 16 h; activation: active compounds read high
Procedure, shortened: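 Human ME-180 cervical cells with an NF-kB-bla construct; compounds added via 23 nL pin transfer, DMSO as vehicle; incubation 16 hr. Reporter activity measured by FRET disruption.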

[18] = qHTS assay for environmental chemicals that activate the Aryl hydrocarbon Receptor (AhR) signaling pathway (AID 651777); details: 1A2-DRE human hepatoma cells, luciferase, 24 h; activation: active compounds read high; further: % of control where 0% means no effect; nearly all actives have a fitted effect of over 15% in size
Procedure, shortened: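 Quantitative HTS in stably transfected human liver-derived cells whose luciferase gene sits downstream of the CYP1A2 promoter and dioxin response element. After 24 hr exposure at 37 C, One-Glo luminescence was measured.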

[19] = molecular target: Thyroid hormone receptor beta (Homo sapiens) (UniProt P10828); assay: qHTS assay for small molecule agonists of thyroid hormone receptor beta signaling (AID 588545; calls by dose curve;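 further: 0% = DMSO only and 100% = 10 nM T3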)
Sequence of Thyroid hormone receptor beta (Homo sapiens) (P10828 whole entry, looked up): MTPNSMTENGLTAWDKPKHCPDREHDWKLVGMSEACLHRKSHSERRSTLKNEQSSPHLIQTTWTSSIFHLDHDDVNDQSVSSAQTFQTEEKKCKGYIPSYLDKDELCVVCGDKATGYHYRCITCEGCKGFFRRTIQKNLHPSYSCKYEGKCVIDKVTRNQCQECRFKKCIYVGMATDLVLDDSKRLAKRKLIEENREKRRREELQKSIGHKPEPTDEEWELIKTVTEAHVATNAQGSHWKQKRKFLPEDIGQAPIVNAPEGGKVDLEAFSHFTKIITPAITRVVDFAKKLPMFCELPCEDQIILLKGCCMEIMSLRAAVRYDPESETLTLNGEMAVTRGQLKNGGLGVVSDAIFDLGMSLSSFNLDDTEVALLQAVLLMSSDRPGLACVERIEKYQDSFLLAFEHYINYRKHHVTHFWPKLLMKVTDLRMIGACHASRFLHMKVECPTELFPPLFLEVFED
Procedure, shortened: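 Beta-lactamase reporter activity under TR response element control is measured in HEK 293 cells after 18 hrs compound exposure. Signal is ratiometric CCF4 fluorescence, 460/530 nm.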

[20] = molecular target: Thyroid hormone receptor beta (Homo sapiens) (UniProt P10828); assay: qHTS assay for small molecule antagonists of thyroid hormone receptor beta signaling (AID 588547; active means well fitted inhibition curve with a large enough effect in the signal ratio, with a control signal flat, not every such curve was filed as active; the % refers to the signal ratio;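 further: cells stimulated with 0.4 nM T3 agonist during compound exposure; series mostly up to about 77 µM; on the % scale 0 is the no-effect control and ±100 the full control effect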); details: TR-UAS-bla HEK293, beta-lactamase ratio, antagonist mode, 18 h
Procedure, shortened: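 TR-UAS-bla GripTite HEK293 cells in 2% charcoal/dextran FBS medium were preincubated 4 h at 37 C, given compound (0.59 nM to 92 uM) plus 0.4 nM T3 (final) for 18 h, then CCF4 for 2 h at RT; Hill fit gave IC50.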

Nc1nc2ccc(Cl)cc2c2nc(-c3ccco3)nn12
inactive: Potency [1]

N#C/C(=C\c1ccc(O)c(O)c1)C(=O)NCCCNC(=O)/C(C#N)=C/c1ccc(O)c(O)c1
active: Potency [2] 2.24 µM | Potency [3] 0.67 µM

CC(=O)/C=C/c1ccccc1
inactive: Potency [4] > 92 µM | outcome [5] | outcome [6] | outcome [7] | Potency [8] | outcome [9] | outcome [10] | outcome [11] | outcome [12] | outcome [13] | outcome [14] | outcome [15] | outcome [16] | activation [17] -1.47% | activation [18] -0.449%

CCOC(=O)c1ccccc1N
inactive: Potency [4] > 92 µM | outcome [5] | outcome [6] | outcome [7] | Potency [8] | outcome [9] | outcome [10] | outcome [11] | outcome [12] | outcome [13] | outcome [14] | outcome [15] | outcome [16] | Potency [19] | activity change % (negative = inhibition) [20] 5.04% | activation [18] 1.49%

Oc1ccccc1Cl
inactive: Potency [4] > 92 µM | outcome [5] | outcome [6] | outcome [7] | Potency [8] | outcome [9] | outcome [10] | outcome [11] | outcome [12] | outcome [13] | outcome [14] | outcome [15] | outcome [16] | Potency [19] | activity change % (negative = inhibition) [20] -7.68% | activation [17] -1.13% | activation [18] 0.249%

c1ccc(Nc2ccc3ccccc3c2)cc1
inactive: outcome [5] | outcome [9] | outcome [10] | outcome [11] | outcome [12] | outcome [13] | outcome [14] | outcome [15] | Potency [19] | activity change % (negative = inhibition) [20] -6.28% | activation [17] 0.513% and 2.05%

CC(C)COC(=O)c1ccccc1C(=O)OCC(C)C
inactive: Potency [4] > 92 µM | outcome [6] | outcome [7] | outcome [14] | outcome [15] | Potency [19] | activity change % (negative = inhibition) [20] 9.26% | activation [18] 0.543%

COc1cc([C@@H]2c3cc4c(cc3[C@H](O)C3COC(=O)[C@@H]32)OCO4)cc(OC)c1OC (stereo not given in full)
active: Potency [2] 12.6 µM

CCCCCCCCCC[Si](C)(C)CCC(=O)NC(Cc1ccc(C)cc1)c1ccccc1 (stereo not given)
active: Potency [2] 2.24 µM

COC1=CC(=O)OC(CCc2ccc3c(c2)OCO3)C1 (stereo not given)
inactive: outcome [5] | Potency [8] | outcome [10] | outcome [11] | Potency [19] | activity change % (negative = inhibition) [20] -2% | activation [17] -0.795% | activation [18] 9.51%

Oc1ccccc1O
active: Potency [8] 20 µM | Potency [3] 5.97 µM

NO
inactive: Potency [1]

c1ccc2c(c1)-c1cccc3cccc-2c13
inactive: Potency [4] > 92 µM | outcome [6] | outcome [7] | Potency [8] | outcome [9] | outcome [10] | outcome [11] | outcome [12] | outcome [13] | outcome [14] | outcome [15] | outcome [16] | Potency [19] | activity change % (negative = inhibition) [20] 3.57% | activation [17] 0.379%

CN1[C@@H](CC(=O)c2ccccc2)CCC[C@H]1C[C@H](O)c1ccccc1
active: Potency [2] 10 µM
inactive: Potency [3] | Potency [1]

O=C(O)CNC(=O)C(CS)Cc1ccccc1 (stereo not given)
inactive: Potency [1]

CC(=O)C(C)=O
inactive: Potency [1]

Cn1ccnc1
inactive: Potency [3]

Brc1c(Br)c(Br)c2n[nH]nc2c1Br
inactive: Potency [3]
